Results reported in the supplement of paper PMC11001985.

compound: C#CCNC(=O)CCSSCCC(=O)NCCc1ccc(C=O)c(C=O)c1; experiment: lysine labeling ratio R10:1 (500 µM / 50 µM probe), SILAC-ABPP in living cells; higher = lower intrinsic lysine reactivity toward the probe, active = 2 or less; settings: HeLa; probe concentrations 500 vs 50 µM
Outline: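 An alkyne-tagged lysine probe with a disulfide linker labelled living HeLa cells in PBS at room temperature at either 50 µM or 500 µM, using SILAC light and heavy cells in forward and reverse label swaps. Lysates were mixed, clicked to biotin-azide, trypsin-digested, enriched on neutravidin, DTT-released, alkylated and measured by LC-MS/MS on a TIMS-TOF Pro. Each lysine's R is the filtered median high-probe/low-probe MS1 peptide ratio, combined as the median over forward and reverse replicates, with 20 as the upper limit.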

UniProt Q15149, sequence (Q15149 whole entry): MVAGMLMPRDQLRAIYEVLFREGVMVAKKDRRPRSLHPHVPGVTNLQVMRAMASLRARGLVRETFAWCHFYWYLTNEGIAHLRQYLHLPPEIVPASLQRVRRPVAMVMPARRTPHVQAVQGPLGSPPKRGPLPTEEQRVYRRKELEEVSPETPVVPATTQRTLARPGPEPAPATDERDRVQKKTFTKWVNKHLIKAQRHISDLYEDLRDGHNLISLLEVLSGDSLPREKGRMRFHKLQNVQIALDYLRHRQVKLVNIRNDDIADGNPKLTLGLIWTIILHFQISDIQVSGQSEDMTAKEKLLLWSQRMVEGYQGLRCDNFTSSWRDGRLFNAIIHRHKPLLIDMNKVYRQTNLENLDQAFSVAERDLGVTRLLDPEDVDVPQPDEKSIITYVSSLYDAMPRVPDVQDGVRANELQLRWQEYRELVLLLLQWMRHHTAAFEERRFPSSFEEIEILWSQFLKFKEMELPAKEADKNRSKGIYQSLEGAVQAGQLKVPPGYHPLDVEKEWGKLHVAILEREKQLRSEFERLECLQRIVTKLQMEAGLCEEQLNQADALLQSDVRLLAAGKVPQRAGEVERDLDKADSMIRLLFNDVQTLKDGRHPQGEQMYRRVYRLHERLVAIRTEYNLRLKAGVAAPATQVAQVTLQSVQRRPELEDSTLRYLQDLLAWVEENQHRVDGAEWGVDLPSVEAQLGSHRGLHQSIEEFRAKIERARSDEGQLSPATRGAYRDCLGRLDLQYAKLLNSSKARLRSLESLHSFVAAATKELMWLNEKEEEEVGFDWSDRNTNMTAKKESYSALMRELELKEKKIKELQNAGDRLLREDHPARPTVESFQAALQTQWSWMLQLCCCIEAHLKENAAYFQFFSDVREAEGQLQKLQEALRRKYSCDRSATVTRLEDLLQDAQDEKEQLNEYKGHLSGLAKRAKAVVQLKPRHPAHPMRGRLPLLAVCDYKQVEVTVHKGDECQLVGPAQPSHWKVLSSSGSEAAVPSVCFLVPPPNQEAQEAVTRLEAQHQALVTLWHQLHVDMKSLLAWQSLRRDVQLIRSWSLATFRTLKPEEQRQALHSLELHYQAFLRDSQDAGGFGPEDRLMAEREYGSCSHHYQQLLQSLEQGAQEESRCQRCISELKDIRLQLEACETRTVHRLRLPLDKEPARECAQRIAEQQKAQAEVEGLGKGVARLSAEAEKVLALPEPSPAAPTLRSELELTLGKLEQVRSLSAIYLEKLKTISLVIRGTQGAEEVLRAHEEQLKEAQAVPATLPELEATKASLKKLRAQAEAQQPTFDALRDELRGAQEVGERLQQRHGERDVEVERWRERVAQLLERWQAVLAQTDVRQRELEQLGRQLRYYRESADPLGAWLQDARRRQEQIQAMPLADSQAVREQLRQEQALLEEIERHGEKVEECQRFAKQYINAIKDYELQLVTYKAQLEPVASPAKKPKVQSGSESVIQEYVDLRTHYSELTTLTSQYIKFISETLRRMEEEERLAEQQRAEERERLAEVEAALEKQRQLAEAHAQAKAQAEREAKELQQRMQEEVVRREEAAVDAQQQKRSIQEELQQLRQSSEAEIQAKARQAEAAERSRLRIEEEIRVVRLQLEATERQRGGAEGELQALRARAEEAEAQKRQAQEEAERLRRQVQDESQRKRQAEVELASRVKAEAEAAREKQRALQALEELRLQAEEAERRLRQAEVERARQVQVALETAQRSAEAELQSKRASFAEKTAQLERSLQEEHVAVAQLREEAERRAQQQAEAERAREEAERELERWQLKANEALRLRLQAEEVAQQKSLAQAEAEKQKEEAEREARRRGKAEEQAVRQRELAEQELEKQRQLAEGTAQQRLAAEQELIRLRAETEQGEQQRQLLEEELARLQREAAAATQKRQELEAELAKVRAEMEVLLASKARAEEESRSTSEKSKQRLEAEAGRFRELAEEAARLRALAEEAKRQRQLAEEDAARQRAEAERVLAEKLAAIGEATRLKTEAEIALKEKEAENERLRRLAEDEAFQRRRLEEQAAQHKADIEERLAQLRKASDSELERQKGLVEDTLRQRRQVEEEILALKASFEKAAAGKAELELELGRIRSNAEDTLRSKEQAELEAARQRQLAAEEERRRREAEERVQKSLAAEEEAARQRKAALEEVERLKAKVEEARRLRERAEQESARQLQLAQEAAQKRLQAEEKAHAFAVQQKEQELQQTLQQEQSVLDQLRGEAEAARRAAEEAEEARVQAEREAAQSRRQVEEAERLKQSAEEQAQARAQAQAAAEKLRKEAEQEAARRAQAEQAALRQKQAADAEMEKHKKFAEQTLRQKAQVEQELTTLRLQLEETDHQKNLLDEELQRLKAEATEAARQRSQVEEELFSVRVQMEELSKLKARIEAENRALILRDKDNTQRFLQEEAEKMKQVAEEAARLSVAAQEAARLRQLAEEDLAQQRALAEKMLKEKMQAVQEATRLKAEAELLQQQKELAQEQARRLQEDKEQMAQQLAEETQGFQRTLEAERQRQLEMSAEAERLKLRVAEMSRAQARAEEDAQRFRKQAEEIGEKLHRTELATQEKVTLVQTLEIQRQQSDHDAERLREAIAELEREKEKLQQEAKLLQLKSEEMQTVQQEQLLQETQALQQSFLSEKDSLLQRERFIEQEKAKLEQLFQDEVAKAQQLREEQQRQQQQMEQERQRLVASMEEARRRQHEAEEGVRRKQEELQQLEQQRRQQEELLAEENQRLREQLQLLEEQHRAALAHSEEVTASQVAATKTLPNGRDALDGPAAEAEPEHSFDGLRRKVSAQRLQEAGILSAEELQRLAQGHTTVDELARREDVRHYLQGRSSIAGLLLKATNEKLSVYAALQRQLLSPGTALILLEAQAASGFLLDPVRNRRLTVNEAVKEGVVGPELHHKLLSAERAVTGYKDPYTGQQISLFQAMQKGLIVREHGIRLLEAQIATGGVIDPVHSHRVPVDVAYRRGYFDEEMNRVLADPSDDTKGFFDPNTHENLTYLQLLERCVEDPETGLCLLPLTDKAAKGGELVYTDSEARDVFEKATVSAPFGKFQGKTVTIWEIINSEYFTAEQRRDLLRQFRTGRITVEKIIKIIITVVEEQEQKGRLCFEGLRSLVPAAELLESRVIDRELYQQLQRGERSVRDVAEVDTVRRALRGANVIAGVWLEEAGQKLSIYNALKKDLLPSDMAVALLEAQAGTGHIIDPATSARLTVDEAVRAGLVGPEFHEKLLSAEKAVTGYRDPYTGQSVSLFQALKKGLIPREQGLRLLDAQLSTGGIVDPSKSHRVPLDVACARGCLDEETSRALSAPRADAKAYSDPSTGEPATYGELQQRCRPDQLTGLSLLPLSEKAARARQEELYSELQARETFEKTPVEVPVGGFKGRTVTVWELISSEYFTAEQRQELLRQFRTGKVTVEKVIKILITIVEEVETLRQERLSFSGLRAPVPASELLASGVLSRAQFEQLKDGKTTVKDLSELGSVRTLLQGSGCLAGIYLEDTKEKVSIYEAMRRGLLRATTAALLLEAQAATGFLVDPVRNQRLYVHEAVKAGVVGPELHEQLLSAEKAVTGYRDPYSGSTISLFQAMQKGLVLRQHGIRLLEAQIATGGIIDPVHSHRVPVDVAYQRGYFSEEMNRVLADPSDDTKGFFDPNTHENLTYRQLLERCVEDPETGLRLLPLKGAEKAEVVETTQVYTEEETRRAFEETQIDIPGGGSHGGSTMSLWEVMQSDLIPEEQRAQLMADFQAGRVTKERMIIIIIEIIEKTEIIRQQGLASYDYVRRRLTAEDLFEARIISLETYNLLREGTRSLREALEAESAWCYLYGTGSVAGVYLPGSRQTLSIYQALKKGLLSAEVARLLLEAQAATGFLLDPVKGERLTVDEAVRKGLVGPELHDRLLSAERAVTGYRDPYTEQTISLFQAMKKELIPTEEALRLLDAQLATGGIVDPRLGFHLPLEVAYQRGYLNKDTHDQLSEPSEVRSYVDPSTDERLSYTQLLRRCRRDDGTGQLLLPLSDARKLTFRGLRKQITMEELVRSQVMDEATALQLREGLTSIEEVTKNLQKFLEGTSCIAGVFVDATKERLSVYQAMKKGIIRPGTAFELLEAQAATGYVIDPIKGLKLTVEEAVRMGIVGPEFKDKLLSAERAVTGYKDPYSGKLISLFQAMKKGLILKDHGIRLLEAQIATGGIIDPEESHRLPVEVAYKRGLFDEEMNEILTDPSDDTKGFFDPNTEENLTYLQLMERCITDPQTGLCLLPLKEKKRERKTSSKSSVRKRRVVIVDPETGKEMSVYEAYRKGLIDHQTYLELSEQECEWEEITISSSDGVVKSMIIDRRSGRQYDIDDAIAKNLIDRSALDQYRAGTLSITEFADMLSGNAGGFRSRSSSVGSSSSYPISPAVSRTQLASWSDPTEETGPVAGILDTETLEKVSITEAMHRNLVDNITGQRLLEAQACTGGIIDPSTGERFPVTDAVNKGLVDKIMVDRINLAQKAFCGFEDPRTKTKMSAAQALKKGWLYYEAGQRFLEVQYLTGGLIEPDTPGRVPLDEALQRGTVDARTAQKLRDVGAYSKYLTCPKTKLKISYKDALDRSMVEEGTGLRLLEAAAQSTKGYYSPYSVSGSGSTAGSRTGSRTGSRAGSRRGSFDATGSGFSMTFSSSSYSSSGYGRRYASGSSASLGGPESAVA
UniProt O60701, sequence (O60701 whole entry): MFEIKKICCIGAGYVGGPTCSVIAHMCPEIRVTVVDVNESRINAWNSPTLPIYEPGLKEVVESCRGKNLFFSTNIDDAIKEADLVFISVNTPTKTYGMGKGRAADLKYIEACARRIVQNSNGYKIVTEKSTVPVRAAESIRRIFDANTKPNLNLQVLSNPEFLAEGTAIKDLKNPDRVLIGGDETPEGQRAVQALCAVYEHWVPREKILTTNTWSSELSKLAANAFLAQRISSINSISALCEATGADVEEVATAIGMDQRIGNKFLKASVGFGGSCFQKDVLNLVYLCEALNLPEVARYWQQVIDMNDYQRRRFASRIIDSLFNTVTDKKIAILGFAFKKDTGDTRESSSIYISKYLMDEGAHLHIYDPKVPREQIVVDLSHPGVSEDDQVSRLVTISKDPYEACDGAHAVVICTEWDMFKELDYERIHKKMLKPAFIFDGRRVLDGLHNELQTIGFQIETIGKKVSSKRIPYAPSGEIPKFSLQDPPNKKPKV

Target | lysine labeling ratio R10:1
UniProt Q15149 (lysine site: K4348) | 1.12 (active)
UGDH (lysine site: K173) (UniProt O60701) | 1.43 (active)
CD97 (lysine site: K422) (UniProt P48960) | 2.07 (inactive)
PRDX1 (lysine site: K109) (UniProt Q06830) | 2.64 (inactive)
C1QBP (lysine site: K91) (UniProt Q07021) | 0.97 (active)
RPL12 (lysine site: K54) (UniProt P30050) | 0.658 (active)
PLXNB2 (lysine site: K1159) (UniProt O15031) | 1.75 (active)
EDIL3 (lysine site: K444) (UniProt O43854) | 3.53 (inactive)
S100A11 (lysine site: K55) (UniProt P31949) | 1.54 (active)
ECH1 (lysine site: K231) (UniProt Q13011) | 1.7 (active)
ENG (lysine site: K556) (UniProt P17813) | 2.03 (inactive)
UniProt P61978 (lysine site: K34) | 3.82 (inactive)
ALCAM (lysine site: K87) (UniProt Q13740) | 1.41 (active)
CCT2 (lysine site: K135) (UniProt P78371) | 2.8 (inactive)
UniProt Q15149 (lysine site: K4205) | 1.51 (active)
ITGAV (lysine site: K134) (UniProt P06756) | 2.96 (inactive)
RPL5 (lysine site: K178) (UniProt P46777) | 4.17 (inactive)
CDCP1 (lysine site: K396) (UniProt Q9H5V8) | 0.987 (active)
UniProt Q9Y653 (lysine site: K49) | 1.54 (active)
KTN1 (lysine site: K617) (UniProt Q86UP2) | 1.17 (active)

Target | lysine labeling ratio R10:1
UniProt P46781 (lysine site: K52) | 2.39 (inactive)
GPI (lysine site: K366) (UniProt P06744) | 2.81 (inactive)
FLNB (lysine site: K987) (UniProt O75369) | 5.99 (inactive)
UniProt Q6NZI2 (lysine site: K299) | 4.52 (inactive)
G6PD (lysine site: K171) (UniProt P11413) | 6.51 (inactive)
ATP6V0D1 (lysine site: K77) (UniProt P61421) | 1.33 (active)
TFPI (lysine site: K101) (UniProt P10646) | 7.9 (inactive)
FLNA (lysine site: K578) (UniProt P21333) | 1.25 (active)
ST13 (lysine site: K230) (UniProt P50502) | 4.87 (inactive)
UniProt P09758 (lysine site: K138) | 5.06 (inactive)
FZD1 (lysine site: K384) (UniProt Q9UP38) | 0.938 (active)
CCT5 (lysine site: K514) (UniProt P48643) | 2.42 (inactive)
UniProt P61026 (lysine site: K136) | 1.9 (active)
RPL4 (lysine site: K120) (UniProt P36578) | 3.18 (inactive)
TGFBR3 (lysine site: K686) (UniProt Q03167) | 1.81 (active)
UniProt Q15149 (lysine site: K2099) | 4.12 (inactive)
GANAB (lysine site: K191) (UniProt Q14697) | 4.19 (inactive)
UniProt Q8WXI7 (lysine site: K12605) | 3.8 (inactive)
LRPAP1 (lysine site: K107) (UniProt P30533) | 1.78 (active)
SLC25A5 (lysine site: K105) (UniProt P05141) | 6.97 (inactive)
